HPGD inh: qHTS Assay for Inhibitors of HPGD (15-Hydroxyprostaglandin Dehydrogenase); 4.3% of 150,000 active; AID 894, 2007; 15-hydroxyprostaglandin dehydrogenase [NAD(+)] (Homo sapiens), P15428; purified HPGD, NADH fluorescence kinetic, PGE2 substrate; Potency, µM, inactives show at the highest dose activity change, negative = inhibition, most hits filed as inhibitors; further: potency means the concentration at half of the fitted maximal effect
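NADH formation kinetics: reaction with 30 uM PGE2 and 1 mM NAD+ (final), 20 nM enzyme, Tris-HCl pH 8 with Tween 20, after 15 min compound preincubation at room temperature. Fluorescence change, last versus first of five reads.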
PNC inhibitor: High Content Assay for Compounds that inhibit the Assembly of the Perinucleolar Compartment | AID 2417, 2010 | activity change (PNC), negative = inhibition, % at 10 µM | PC3M PTB-GFP, PNC prevalence imaging, 16 h; active compounds read low | 3.1% of 140,000 active;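 active means readout at or below -70, meaning at least 70% loss of cells showing the perinucleolar compartment, a nuclear body marking cancer cells; inconclusive means readout between -30 and a set limit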;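 further: plate controls were DMSO wells for no effect and camptothecin positive control wells for full effect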
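PC3M cells stably expressing PTB-GFP, 750–1000 cells/well, treated 16 h at 37 °C with compound (23 nl of library stock), in duplicate. After paraformaldehyde fixation and Hoechst stain, imaged at 20x; PNC prevalence scored by image analysis.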
LMNA splice mod: qHTS Assay for Modulators of Lamin A Splicing; HeLa LMNA splicing GFP/RFP minigene ratio, 48 h; Potency, µM (highest dose often 46.1 µM), inactives show at the highest dose ratio change, negative = inhibition, usual class: inhibitors; AID 1487, 2009; 0.01% of 200,000 active; active means well fitted inhibition curve with a large enough effect in the signal ratio, with a control signal flat, not every such curve was filed as active; inconclusive means small, poorly fitted or top-dose-only effect, or effect the other way, or a change in a side signal; the % refers to the signal ratio; further: potency means the concentration at half of the fitted maximal effect
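S3 HeLa cells stably expressing lamin A-EGFP splicing minigene plus DsRed2, 600 cells/well, 48 h compound exposure at 37C. Laser-scanning cytometry; analysed as GFP (500-530 nm)/RFP (575-640 nm) total intensity ratio; 0.5% DMSO vehicle.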
Luc counter: Counterscreen for Luciferase (Kinase-Glo TM) Inhibition | Kinase-Glo luciferase, ATP luminescence, 8 min | 0.28% of 200,000 active | Potency, µM (highest dose often 38.3 µM), without a hit: top-dose activity change, negative = inhibition, most hits filed as inhibitors | Luciferin 4-monooxygenase (Photuris pensylvanica), Q27757; active means well fitted inhibition curve with a large enough effect; inconclusive means small, poorly fitted or top-dose-only effect; further: potency means the concentration at half of the fitted maximal effect; nearly all actives have a fitted effect of over 60% in size
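Recombinant Kinase-Glo luciferase, 10 uM ATP (linear range), luciferin; imidazole pH 7.2 / KCl / MgCl2 / Tween / BSA buffer; 8 min RT; luminescence.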
ALDH1A1 inh: qHTS Assay for Inhibitors of Aldehyde Dehydrogenase 1 (ALDH1A1); Aldehyde dehydrogenase 1A1 (Homo sapiens), P00352; Purified ALDH1A1, NADH fluorescence, propionaldehyde substrate; Potency, µM (highest dose often 75.3 µM), without a hit: at the highest dose activity, negative = inhibition, hits mostly inhibitors; 7.3% of 220,000 active;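 further: potency means the concentration at half of the fitted maximal effect; plate controls were no enzyme wells and a reference inhibitor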
Target sequence (P00352 whole entry, looked up): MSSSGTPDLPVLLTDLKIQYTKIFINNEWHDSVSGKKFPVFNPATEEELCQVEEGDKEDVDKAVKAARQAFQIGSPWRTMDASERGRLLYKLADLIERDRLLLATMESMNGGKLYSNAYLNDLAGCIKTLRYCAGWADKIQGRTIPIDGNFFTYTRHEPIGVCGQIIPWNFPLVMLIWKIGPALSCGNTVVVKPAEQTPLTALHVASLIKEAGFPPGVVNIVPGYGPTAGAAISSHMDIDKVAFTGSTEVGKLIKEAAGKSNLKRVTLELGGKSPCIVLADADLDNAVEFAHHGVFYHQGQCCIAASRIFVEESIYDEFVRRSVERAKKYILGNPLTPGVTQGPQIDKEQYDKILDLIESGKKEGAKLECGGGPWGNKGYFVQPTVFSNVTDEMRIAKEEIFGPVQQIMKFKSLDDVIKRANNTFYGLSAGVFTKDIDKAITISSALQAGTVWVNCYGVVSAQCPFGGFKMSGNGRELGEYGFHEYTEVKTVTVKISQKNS
Starred values were filed as active, the others as inactive; [ ] = dose if it differs, or a comment. The list is not random: actives were taken first. Their share in the collection is about 10%. Unless noted, the call rests on the fitted dose curve; in most records, active means well fitted inhibition curve with a large enough effect (not every such curve was filed as active); inconclusive means small, poorly fitted or top-dose-only effect, or another doubt; inactive means no such curve, though single readings can be large or run the other way. Unless noted, on the % scale 0 is the no-effect control and ±100 the full control effect.

Results for CCOC(=O)c1c(C)[nH]c(CCC(=O)NCc2ccccc2Cl)c1C ?
LMNA splice mod: 0.2%[46 µM]

Results for CCOCCCNC(=O)CCc1ccc(S(=O)(=O)Nc2ccc(C)cc2)cc1 ?
LMNA splice mod: -17.0%[46 µM]; Luc counter: 0.5%; ALDH1A1 inh: -15.4%

How did N[C@H](CCC(=O)NCC(=O)O)C(=O)O do in these assays?
HPGD inh: -4.7%; Luc counter: 3.7%; ALDH1A1 inh: 0.5%

How did O=C(CSc1nc2ccccc2o1)Nc1cc(C(F)(F)F)ccc1N1CCOCC1 do in these assays?
HPGD inh: -3.9%; PNC inhibitor: 25.8; LMNA splice mod: inconclusive; Luc counter: -2.3%; ALDH1A1 inh: -0.9%

Results for C=CCN=C1NN=C(c2cc(C)n(CC=C)c2C)CS1 ?
HPGD inh: -25.6%; PNC inhibitor: -0.5; LMNA splice mod: 6.5%; Luc counter: inconclusive; ALDH1A1 inh: inconclusive

What do the screens show for `Cc1ccc(N2C(=O)CC(Sc3ccccc3C(=O)O)C2=O)cc1C` (centres undefined)?
LMNA splice mod: inconclusive; Luc counter: 4.4%; ALDH1A1 inh: 0.447µM*

What do the screens show for `Cc1ccc(-c2nn(-c3ccccc3)cc2CNCc2ccccc2)cc1`?
LMNA splice mod: inconclusive; Luc counter: 1.5%; ALDH1A1 inh: 22.4µM*

How did Cc1onc(-c2ccccc2)c1C(=O)NC(=S)Nc1sc2c(c1C#N)CCC(C)C2 (centres undefined) do in these assays?
HPGD inh: -29.3%; PNC inhibitor: -28.9; LMNA splice mod: 1.5%; Luc counter: 1.9%; ALDH1A1 inh: 2.24µM*

What do the screens show for `COc1cccc(N2C(=O)c3ccncc3C2=O)c1`?
HPGD inh: -14.0%; PNC inhibitor: -6.5; LMNA splice mod: 5.9%; Luc counter: 11.3%; ALDH1A1 inh: -3.7%

How did CCOc1ccc(NC(=O)COC(=O)CCCc2c[nH]c3ccccc23)cc1 do in these assays?
HPGD inh: -15.8%; PNC inhibitor: 66.7; LMNA splice mod: 7.2%; Luc counter: 1.0%; ALDH1A1 inh: 15.8µM*

How did O=C(NNc1c(Cl)cccc1Cl)c1cccs1 do in these assays?
ALDH1A1 inh: 25.1µM*

How did COc1ccc2c(c1)CCc1c(C(=O)NCc3ccc(F)cc3)noc1-2 do in these assays?
HPGD inh: 1.5%; PNC inhibitor: 32.7; LMNA splice mod: -10.2%; Luc counter: 0.0%; ALDH1A1 inh: 0.6%

Results for COc1ccc(O)c(/C=N/N=C2/C(=O)Nc3ccccc32)c1 ?
LMNA splice mod: -12.6%[46 µM]; Luc counter: -5.2%; ALDH1A1 inh: inconclusive

What do the screens show for `CCOC(=O)c1ccc(N2C(=O)CC(SCC(N)C(=O)OCC)C2=O)cc1` (centres undefined)?
HPGD inh: -7.8%; PNC inhibitor: 16.3; LMNA splice mod: 13.8%; Luc counter: -0.1%; ALDH1A1 inh: 3.55µM*

How did C[C@H]1[C@H](C)CC[C@]2(C(=O)O)CC[C@]3(C)C(=CCC4[C@@]5(C)CC[C@H](O)C(C)(C)[C@@H]5CC[C@]43C)[C@H]12 (some centres undefined) do in these assays?
HPGD inh: -1.9%; Luc counter: 0.0%; ALDH1A1 inh: -1.6%

Results for COc1ccc(NC(=S)N/N=C/c2cccn2Cc2ccc(F)cc2)cc1 ?
LMNA splice mod: 0.5%[46 µM]; Luc counter: 0.9%; ALDH1A1 inh: 39.8µM*

How did COC(=O)c1c(NC(=O)Cc2cccs2)sc(C(=O)N2CCCCC2)c1C do in these assays?
HPGD inh: 15.8µM*; PNC inhibitor: 9.8; LMNA splice mod: -1.6%; Luc counter: 0.1%; ALDH1A1 inh: 4.47µM*

Results for COC(=O)[C@H]1O[C@@H](c2cc(OC)c(C)c(OC)c2O)[C@H](C)[C@@H](O)[C@H]1C ?
HPGD inh: -7.8%; Luc counter: 0.8%; ALDH1A1 inh: 13.5%

Results for COc1ccc(NC(=O)CSc2nc3ccccc3c3nc4ccccc4n23)cc1 ?
HPGD inh: -25.0%; PNC inhibitor: 34.1; LMNA splice mod: -16.8%; Luc counter: 1.8%; ALDH1A1 inh: -12.1%

What do the screens show for `O=C1NN(c2ccc(Cl)c(Cl)c2)C(=O)/C1=C/c1cccc(OC(=O)c2cccs2)c1`?
HPGD inh: 10µM*; PNC inhibitor: 5.7; LMNA splice mod: 0.9%; Luc counter: -5.4%; ALDH1A1 inh: inconclusive
